# Substitutions are numbered along the chain they refer to.
# Columns and labels:
# Experiment in all cases: PBM; 200 nM protein, PBS
# Settings in all cases: dsDNA, one strand shown
# SIX6 [1] = molecular target: T1, SIX6 (Homo sapiens, UniProt O95475 114-200, L167I)
# T1 sequence: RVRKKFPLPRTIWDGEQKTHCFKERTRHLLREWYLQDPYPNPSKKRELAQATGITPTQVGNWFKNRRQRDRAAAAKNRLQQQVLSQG
# SIX6 [2] = molecular target: T2, SIX6 (Homo sapiens, UniProt O95475 114-200, L143V)
# T2 sequence: T1 sequence with L30V, I54L
# SIX6 [3] = molecular target: T3, SIX6 (Homo sapiens, UniProt O95475 114-200, H141N)
# T3 sequence: T1 sequence with H28N, I54L
# SIX6 [4] = molecular target: T4, SIX6 (Homo sapiens, UniProt O95475 114-200, T165P)
# T4 sequence: T1 sequence with T52P, I54L
# SIX6 [5] = molecular target: T5, SIX6 (Homo sapiens, UniProt O95475 114-200, L167M)
# T5 sequence: T1 sequence with I54M
# SIX6 [6] = molecular target: T6, SIX6 (Homo sapiens, UniProt O95475 114-200, L143M)
# T6 sequence: T1 sequence with L30M, I54L
# SIX6 [7] = molecular target: T7, SIX6 (Homo sapiens, UniProt O95475 114-200, L143I)
# T7 sequence: T1 sequence with L30I, I54L
# SIX6 [8] = molecular target: T8, SIX6 (Homo sapiens, UniProt O95475 114-200, T165G)
# T8 sequence: T1 sequence with T52G, I54L
# SIX6 [9] = molecular target: T9, SIX6 (Homo sapiens, UniProt O95475 114-200, T139Q)
# T9 sequence: T1 sequence with T26Q, I54L
# SIX6 [10] = molecular target: T10, SIX6 (Homo sapiens, UniProt O95475 114-200, T165A)
# T10 sequence: T1 sequence with T52A, I54L
# SIX6 [11] = molecular target: T11, SIX6 (Homo sapiens, UniProt O95475 114-200, L167V)
# T11 sequence: T1 sequence with I54V
# SIX6 [12] = molecular target: T12, SIX6 (Homo sapiens, UniProt O95475 114-200)
# T12 sequence: T1 sequence with I54L
# SIX6 [13] = molecular target: T13, SIX6 (Homo sapiens, UniProt O95475 114-200, T165I)
# T13 sequence: T1 sequence with T52I, I54L
Sequence,binding signal (SIX6 [1]),binding signal (SIX6 [2]),binding signal (SIX6 [3]),binding signal (SIX6 [4]),binding signal (SIX6 [5]),binding signal (SIX6 [6]),binding signal (SIX6 [7]),binding signal (SIX6 [8]),binding signal (SIX6 [9]),binding signal (SIX6 [10]),binding signal (SIX6 [11]),binding signal (SIX6 [12]),binding signal (SIX6 [13])
ATGATATC,"11.4 upbm affinity estimate (log intensity, higher = more binding, comparable within an allelic series)","10.5 upbm affinity estimate (log intensity, higher = more binding, comparable within an allelic series)","11.5 upbm affinity estimate (log intensity, higher = more binding, comparable within an allelic series)","9.88 upbm affinity estimate (log intensity, higher = more binding, comparable within an allelic series)","10.9 upbm affinity estimate (log intensity, higher = more binding, comparable within an allelic series)","11.2 upbm affinity estimate (log intensity, higher = more binding, comparable within an allelic series)","10.6 upbm affinity estimate (log intensity, higher = more binding, comparable within an allelic series)","11.6 upbm affinity estimate (log intensity, higher = more binding, comparable within an allelic series)","11.5 upbm affinity estimate (log intensity, higher = more binding, comparable within an allelic series)","11.4 upbm affinity estimate (log intensity, higher = more binding, comparable within an allelic series)","11.4 upbm affinity estimate (log intensity, higher = more binding, comparable within an allelic series)","11.3 upbm affinity estimate (log intensity, higher = more binding, comparable within an allelic series)","11.2 upbm affinity estimate (log intensity, higher = more binding, comparable within an allelic series)"
GATCCGGA,"10.4 upbm affinity estimate (log intensity, higher = more binding, comparable within an allelic series)","9.71 upbm affinity estimate (log intensity, higher = more binding, comparable within an allelic series)","10.2 upbm affinity estimate (log intensity, higher = more binding, comparable within an allelic series)","9.25 upbm affinity estimate (log intensity, higher = more binding, comparable within an allelic series)",–,–,"9.87 upbm affinity estimate (log intensity, higher = more binding, comparable within an allelic series)","10.4 upbm affinity estimate (log intensity, higher = more binding, comparable within an allelic series)","10.7 upbm affinity estimate (log intensity, higher = more binding, comparable within an allelic series)","10.3 upbm affinity estimate (log intensity, higher = more binding, comparable within an allelic series)","10.3 upbm affinity estimate (log intensity, higher = more binding, comparable within an allelic series)","10.4 upbm affinity estimate (log intensity, higher = more binding, comparable within an allelic series)","10.2 upbm affinity estimate (log intensity, higher = more binding, comparable within an allelic series)"
ATATCATG,"11.1 upbm affinity estimate (log intensity, higher = more binding, comparable within an allelic series)","10.4 upbm affinity estimate (log intensity, higher = more binding, comparable within an allelic series)","11.1 upbm affinity estimate (log intensity, higher = more binding, comparable within an allelic series)","9.92 upbm affinity estimate (log intensity, higher = more binding, comparable within an allelic series)","10.8 upbm affinity estimate (log intensity, higher = more binding, comparable within an allelic series)","10.9 upbm affinity estimate (log intensity, higher = more binding, comparable within an allelic series)","10.4 upbm affinity estimate (log intensity, higher = more binding, comparable within an allelic series)","11.1 upbm affinity estimate (log intensity, higher = more binding, comparable within an allelic series)","11.2 upbm affinity estimate (log intensity, higher = more binding, comparable within an allelic series)","11 upbm affinity estimate (log intensity, higher = more binding, comparable within an allelic series)","11 upbm affinity estimate (log intensity, higher = more binding, comparable within an allelic series)","11 upbm affinity estimate (log intensity, higher = more binding, comparable within an allelic series)","11 upbm affinity estimate (log intensity, higher = more binding, comparable within an allelic series)"
AGATAGGG,"10.1 upbm affinity estimate (log intensity, higher = more binding, comparable within an allelic series)","9.56 upbm affinity estimate (log intensity, higher = more binding, comparable within an allelic series)","10.1 upbm affinity estimate (log intensity, higher = more binding, comparable within an allelic series)","9.33 upbm affinity estimate (log intensity, higher = more binding, comparable within an allelic series)",–,–,"9.71 upbm affinity estimate (log intensity, higher = more binding, comparable within an allelic series)","10.3 upbm affinity estimate (log intensity, higher = more binding, comparable within an allelic series)","10.4 upbm affinity estimate (log intensity, higher = more binding, comparable within an allelic series)","10.1 upbm affinity estimate (log intensity, higher = more binding, comparable within an allelic series)",–,"10 upbm affinity estimate (log intensity, higher = more binding, comparable within an allelic series)",–
AAGTGATA,"11.2 upbm affinity estimate (log intensity, higher = more binding, comparable within an allelic series)",–,"11.1 upbm affinity estimate (log intensity, higher = more binding, comparable within an allelic series)",–,–,"11 upbm affinity estimate (log intensity, higher = more binding, comparable within an allelic series)",–,"11.1 upbm affinity estimate (log intensity, higher = more binding, comparable within an allelic series)",–,"11.1 upbm affinity estimate (log intensity, higher = more binding, comparable within an allelic series)","10.9 upbm affinity estimate (log intensity, higher = more binding, comparable within an allelic series)",–,"11 upbm affinity estimate (log intensity, higher = more binding, comparable within an allelic series)"
GATCAGCC,"10.2 upbm affinity estimate (log intensity, higher = more binding, comparable within an allelic series)","9.81 upbm affinity estimate (log intensity, higher = more binding, comparable within an allelic series)",–,"9.41 upbm affinity estimate (log intensity, higher = more binding, comparable within an allelic series)","10 upbm affinity estimate (log intensity, higher = more binding, comparable within an allelic series)",–,"9.82 upbm affinity estimate (log intensity, higher = more binding, comparable within an allelic series)",–,–,–,–,"10.3 upbm affinity estimate (log intensity, higher = more binding, comparable within an allelic series)",–
CTTGATAC,"11.2 upbm affinity estimate (log intensity, higher = more binding, comparable within an allelic series)",–,"11.1 upbm affinity estimate (log intensity, higher = more binding, comparable within an allelic series)",–,–,–,–,"11.2 upbm affinity estimate (log intensity, higher = more binding, comparable within an allelic series)",–,"11.1 upbm affinity estimate (log intensity, higher = more binding, comparable within an allelic series)","10.9 upbm affinity estimate (log intensity, higher = more binding, comparable within an allelic series)",–,–
TATAACCA,"10.1 upbm affinity estimate (log intensity, higher = more binding, comparable within an allelic series)",–,"10.1 upbm affinity estimate (log intensity, higher = more binding, comparable within an allelic series)",–,"10.2 upbm affinity estimate (log intensity, higher = more binding, comparable within an allelic series)",–,–,"10.2 upbm affinity estimate (log intensity, higher = more binding, comparable within an allelic series)",–,–,–,"10.1 upbm affinity estimate (log intensity, higher = more binding, comparable within an allelic series)",–
CTGACACC,"10.3 upbm affinity estimate (log intensity, higher = more binding, comparable within an allelic series)",–,–,–,"9.83 upbm affinity estimate (log intensity, higher = more binding, comparable within an allelic series)",–,–,–,–,"11.1 upbm affinity estimate (log intensity, higher = more binding, comparable within an allelic series)",–,–,–
CATATCAA,"11.2 upbm affinity estimate (log intensity, higher = more binding, comparable within an allelic series)",–,"11.1 upbm affinity estimate (log intensity, higher = more binding, comparable within an allelic series)",–,–,–,–,"11.2 upbm affinity estimate (log intensity, higher = more binding, comparable within an allelic series)",–,"11.2 upbm affinity estimate (log intensity, higher = more binding, comparable within an allelic series)","10.9 upbm affinity estimate (log intensity, higher = more binding, comparable within an allelic series)",–,"11 upbm affinity estimate (log intensity, higher = more binding, comparable within an allelic series)"
ATCCAATA,"10.4 upbm affinity estimate (log intensity, higher = more binding, comparable within an allelic series)",–,"10.3 upbm affinity estimate (log intensity, higher = more binding, comparable within an allelic series)",–,"10.2 upbm affinity estimate (log intensity, higher = more binding, comparable within an allelic series)","10.3 upbm affinity estimate (log intensity, higher = more binding, comparable within an allelic series)",–,"10.4 upbm affinity estimate (log intensity, higher = more binding, comparable within an allelic series)","10.5 upbm affinity estimate (log intensity, higher = more binding, comparable within an allelic series)","10.4 upbm affinity estimate (log intensity, higher = more binding, comparable within an allelic series)","10.2 upbm affinity estimate (log intensity, higher = more binding, comparable within an allelic series)","10.3 upbm affinity estimate (log intensity, higher = more binding, comparable within an allelic series)","10.2 upbm affinity estimate (log intensity, higher = more binding, comparable within an allelic series)"

# — PMC11006913
